# Shown are actives, neighbours in structure and some others; about 8% of the full set was active somewhere.
# ELG1 repair inh: qHTS screen for small molecules that inhibit ELG1-dependent DNA repair in human embryonic kidney (HEK293T) cells expressing luciferase-tagged ELG1 | HEK293T ELG1-luciferase reporter, luminescence, 16 h; DNA damage induced by 5-fluorouridine | Potency, µM (doses to about 46.1 µM), actives largely listed as inhibitors | 2.3% of 330,000 active; note: nearly all actives have a fitted effect of over 55% in size
#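 Cells (2,000 per well) received 5-fluorouridine plus test compound or DMSO and were incubated 16 hr at 37 °C, 5% CO2. Luciferase activity was read by luminescence 30 min after ONE-Glo addition; signal suppression marked inhibition of damage-induced ELG1 function.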
# TSHR antag: Antagonists of the Thyroid Stimulating Hormone Receptor: HTS campaign. 0.2% of 330,000 active. AID 504810, 2011. TSHR-expressing cells, TSH-stimulated cAMP HTRF, 2 h; active compounds read low. activity change, negative = inhibition, % at 11.5 µM;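 active = activity change below a set negative limit, meaning inhibition stronger than a set level, cut at about -70% in these data; inconclusive = activity change between two set negative limits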
#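 Antagonism was scored as loss of TSH-driven cAMP in TSHR cells, stimulated with 4nM TSH (EC80) for 2 hours at 37 deg C and detected by homogeneous HTRF competition immunoassay.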
# Gal4-VP16 FLuc: VP16 counterscreen qHTS for inhibitors of ROR gamma transcriptional activity; Drosophila S2 Gal4-VP16 UAS-luciferase, luminescence, 20 h; Potency, µM (doses to about 53.6 µM), usual class: inhibitors; 3.5% of 310,000 active; AID 2546, 2010;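 note: Gal4-VP16 expression switched on by copper sulfate through the metallothionein promoter; nearly all actives have a fitted effect of over 50% in size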
# RORg inh: qHTS for inhibitors of ROR gamma transcriptional activity. AID 2551, 2010. Potency, µM (series often up to 53.6 µM), hits mostly inhibitors. 5.4% of 310,000 active. Nuclear receptor ROR-gamma (Mus musculus), P51450. Drosophila S2 Gal4-RORgamma UAS-luciferase reporter, 20 h; note: nearly all actives have a fitted effect of over 60% in size
# Target sequence (P51450 whole entry, looked up, the tested form may be a part): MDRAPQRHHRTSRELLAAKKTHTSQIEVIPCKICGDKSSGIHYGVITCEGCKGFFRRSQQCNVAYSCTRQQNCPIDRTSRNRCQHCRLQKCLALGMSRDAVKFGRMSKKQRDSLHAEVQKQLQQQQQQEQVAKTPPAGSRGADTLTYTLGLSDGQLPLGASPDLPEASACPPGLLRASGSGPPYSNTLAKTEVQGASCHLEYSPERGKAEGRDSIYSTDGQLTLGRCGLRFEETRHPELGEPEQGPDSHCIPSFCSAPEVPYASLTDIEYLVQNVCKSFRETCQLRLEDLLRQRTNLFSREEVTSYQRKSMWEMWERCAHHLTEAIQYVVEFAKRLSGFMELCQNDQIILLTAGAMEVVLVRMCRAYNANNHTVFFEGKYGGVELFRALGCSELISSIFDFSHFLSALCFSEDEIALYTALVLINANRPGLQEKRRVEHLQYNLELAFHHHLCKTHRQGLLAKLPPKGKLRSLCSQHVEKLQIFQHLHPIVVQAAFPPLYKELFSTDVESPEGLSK
#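 Luciferase reporter read in Schneider cells carrying Gal4-RORγ (mouse) and UAS-Photinus luciferase; cells given compound 1 h before 700 uM copper sulfate induction, then incubated 20 h at ambient temperature.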
# Coupling enz: qHTS Assay for Inhibitors of Fructose-1,6-bisphosphate Aldolase from Giardia Lamblia: Coupling assay counterscreen | coupling enzyme system counterscreen, AmpLite Red fluorescence | activity change, negative = inhibition, % at 58.2 µM, hits read low | 0.67% of 290,000 active; in the data active = activity change below about -30%
#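 Activity here indicates interference with the coupling reaction, not aldolase inhibition. Compounds at 57.5 uM final met coupling enzymes for 10 min at RT; substrate and AmpLite Red detection followed, with a 525/598 nm fluorescence read after 20 min.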
# Numbers stand for hits; 0 = inactive; ? = inconclusive; - = not tested or not shown; [ ] = dose if it differs, or a comment. Unless noted, calls come from the whole dose curve; as a rule, active = well fitted curve in the direction sought with a large enough effect; inconclusive = small, poorly fitted or top-dose-only effect, or another doubt; inactive = no such curve, though single readings can be large; an effect the other way counts as inactive or inconclusive.
SMILES,ELG1 repair inh,TSHR antag,Gal4-VP16 FLuc,RORg inh,Coupling enz
Cc1cc(C)c(NC(=O)Nc2ccc3c(c2)OCO3)c(C)c1,?,0,0,0,0
COc1cccc(NC(=O)COC(=O)C2CC(=O)N(c3ccc(C)cc3)C2)c1 (stereo not given),0,0,-,-,-
CCCCS(=O)(=O)N1C2=NC(C(=O)OC)=C(C(=O)OC)[C@@H]3Nc4ccccc4[C@]23C[C@H]1C(=O)OC,-,-,-,-,0
Cc1ccc(SCc2cn3ccccc3n2)cc1,?,0,?,10µM,0
CS(=O)(=O)N1CCN(c2ccccc2NC(=O)c2ccc([N+](=O)[O-])o2)CC1,23µM,0,0,0,0
CN1C(=O)/C(=C/c2cn(CC(=O)N3CCCCC3)c3ccccc23)NC1=S,0,0,?,11µM,-
COc1ccccc1Nc1nc(N)nc(CN2CCN(c3ccccc3F)CC2)n1,0,0,7.94µM,1.78µM,0
Cc1ccc(S(=O)(=O)N2CCOCC2)cc1C(=O)Nc1ccc(-c2cn3ccsc3n2)cc1,18.4µM,0,0,?,0
S=C(Nc1ccc(Nc2ccccc2)cc1)N1CCN(c2ncccn2)CC1,0,0,0[10 µM],0,0
C/C(=N\NC(=S)NCc1ccccc1)c1ccc(C(C)(C)C)cc1,?,0,1.41µM,1µM,0
O=C(CSc1nnc(-c2ccco2)o1)c1ccccc1Cl,?,0,?,4µM,0
C=CC[C@H](CC(=O)OC(C)(C)C)C(=O)OC[C@H]1CCCN1C(=O)[C@H](CC=C)CC(=O)NCCO,0,0,-,-,-
CC(=O)Oc1ccc(/C=C2/Oc3ccccc3C2=O)cc1,?,0,0,0,0
CCN(CC(=O)Nc1ccc(NC(C)=O)cc1)C(=O)/C=C/c1c(C)nn(-c2ccc(F)cc2)c1Cl,5.8µM,0,-,-,-
O=C(O)c1ccc2c(c1)C(=O)N(CCc1ccc(O)cc1)C2=O,-,0,0,0,0
N[C@@H](Cn1ccc(=O)c(O)c1)C(=O)O,-,0,-,-,-
COc1cc2c(cc1O)C(Cc1ccc(O)cc1)[N+](C)(C)CC2 (stereo not given),-,-,0,0,0
CC(=O)Nc1ccc(N)cc1,0,0,0,0,-
COc1ccc(CNCc2cc(C)c(OC)cc2C)c(OC)c1,?,-129,0,0,0
Cc1ccc(C(=O)CC(=O)COc2ccc(Cl)cc2)cc1,?,0,10µM,13µM,0
CN(C(=O)c1cccs1)c1ccc(OCC(=O)N2CCC(C(N)=O)CC2)cc1,15µM,0,?,?,0
CCCOC(=O)NCCCN(C)C,-,-,0,0,0
CS(=O)(=O)N(Cc1ccc(C(=O)N2CCc3ccccc3C2)cc1)c1ccccc1,0,0,?,0,0
NS(=O)(=O)c1cc2c(cc1C(F)(F)F)N[C@H](Cc1ccccc1)NS2(=O)=O,-,-,0,0[2.98 µM],0
COc1cc(C(=S)N2CCCCC2)ccc1O,0,0,0,0,-37
SMILES,ELG1 repair inh,TSHR antag,Gal4-VP16 FLuc,RORg inh,Coupling enz
Cc1ccc(C(=O)O)cc1NC(=S)NC(=O)c1ccc(COc2ccccc2)cc1,0,0,0,?,-
COCCn1c(C)cc(C2=NNC(=Nc3ccccc3F)SC2)c1C,?,0,?,0.79µM,0
COc1cc(Cl)ccc1NC(=S)N(CCCN1CCOCC1)Cc1cn(C)c2ccccc12,?,0,?,11µM,0
O=C(NCc1ccccc1)C(c1ccccc1)N(Cc1cccs1)C(=O)c1cnccn1 (stereo not given),?,0,0,0,0
COc1ccc(OC2C=CC(c3ccccc3)OC2CO)cc1 (stereo not given),-,-,0[10 µM],0[10 µM],0
CC(C)CN1C=C2C(=O)C(C)(OC(=O)C3CCCC3)C(=O)C=C2C=C1c1ccsc1 (stereo not given),0,0,0,0,0
Cc1cc(C)c(NC(=O)CNC(=O)c2cc([N+](=O)[O-])ccc2N2CCOCC2)c(C)c1,0,0,-,-,-
C=CCOC(=O)N[C@H](C[N+](=O)[O-])c1ccccc1,-,-,0,0,0
COc1ccc(CCNC(=S)NC(=O)c2ccc(Br)cc2)cc1OC,?,0,?,13µM,0
COc1ccc(CNC(=S)N/N=C(/C)c2ccccc2)cc1,?,0,?,8.91µM,0
CC1=NN(C(N)=S)C(=O)C1N=Nc1ccccc1C(=O)O (stereo not given),0,0,0,0[1.91 µM],0
Nc1cccc2nc3ccccc3cc12,23µM,0,?,14µM,0
CCC(=O)N1CCN(c2ccc(NC(=O)c3ccc([N+](=O)[O-])o3)cc2Cl)CC1,?,0,0,10µM,0
CCOC(=O)c1nnc(-c2ccccc2)nc1Sc1ccccc1Cl,0,0,?,0,0
c1cncc(-c2nc(NCC3COc4ccccc4O3)c3ccccc3n2)c1 (stereo not given),15µM,0,0,0,0
S=C(NCCNCc1ccccc1)NC1CCCCC1,0,0,?,4µM,0
COc1ccccc1Nc1nc(N)nc(CN2CCCCC2)n1,?,0,0[10 µM],0,0
Brc1cc2c(cc1/C=N/Nc1nc(N3CCCCC3)nc(N3CCCCC3)n1)OCO2,0,0,0,1.78µM,0
O=[N+]([O-])c1ccc(N2CCN(C(=S)NCc3ccc(Cl)cc3)CC2)cc1,14.6µM,0,?,0,0
Cc1cc(N2C(=O)Cc3ccccc3C2=O)ccc1C(C)C,?,0,0,0,0
COc1ccc(Cc2nnc(NC(=O)c3cccc(F)c3)s2)cc1OC,0,0,0,0,0
CN(C)c1ccc(/C=N/NC(N)=S)cc1[N+](=O)[O-],0,0,?,17.8µM,0
Cc1ccc(N=Nc2c(C)[nH]n(C(N)=S)c2=O)cc1C,?,0,1.12µM,0.224µM,0
CCOC(=O)c1ccc(-c2csc(NC(=O)CN3CCC(C)CC3)n2)cc1,0,0,?,?,0
Cc1cc(C)cc(NC(=S)N2CCN(c3ccccn3)CC2)c1,0,0,?,16µM,0
SMILES,ELG1 repair inh,TSHR antag,Gal4-VP16 FLuc,RORg inh,Coupling enz
CCOC(=O)N1CCN(C(=O)COc2cccc3c2CCN(CC)C3=O)CC1,0,0,0,0,0
CCC/C=C(\CCC)C(NS(=O)(=O)c1ccc(-c2ccccc2)cc1)c1ccc(C(=O)OC)cc1 (stereo not given),-,-,0,0,0
Cc1ccc(Cc2nnc3n(-c4ccccc4)nc(C(=O)c4ccccc4)n3c2=O)cc1,21µM,0,0,?,0
NS(=O)(=O)c1ccc(N=Nc2ccc(O)c3ncccc23)cc1,?,0,?,0,0
Clc1ccc(-c2nc3ccccn3c2CN2CCCCC2)cc1,?,0,0,17.8µM,0
CC(=O)Nc1ccc(NC(=O)CCC(=O)OCC(=O)c2ccc(F)cc2)cc1,0,0,0,0,-
CCNC(=O)NC(=O)COC(=O)CCCSc1nc2ccccc2s1,0,0,7.94µM,?,0
O=C(O)c1ccc2c(c1)C1C=CCC1C(c1ccncc1)N2 (stereo not given),0,0,0,0,-30.9
COc1ccc(C(NC(=O)c2cccnc2)c2cc(Cl)c3cccnc3c2O)cc1OC (stereo not given),?,0,3.98µM,2µM,0
CCOC(=O)C1(CCOc2ccccc2)CCN(Cc2cccc(OC)c2OC)CC1,12µM,0,0,0,0

# Assay outcomes: PubChem, National Center for Advancing Translational Sciences (NCATS)
